# From the supplement of paper PMC11417369
# ± gives the standard deviation of the averaged measurements. Over roughly 25,000 sequences, “ln(normalized median fluorescence intensity)” has its median near 8.6; the highest 2% begin near 10. The full list was thinned out, with the highest values kept by preference.
# System: PfAP2-EXP AP2 domain (GST-tagged)
# Assay: gcPBM binding intensity (ln(normalized median fluorescence intensity)); higher = stronger DNA binding
# Outline: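 Probes on an Agilent 4 × 180k array were primer-extended, double-stranded and 36 bp long, taken from intergenic genomic regions, with negative controls added. GST-tagged P. falciparum DNA-binding domains from E. coli, about 25 μg on average, were applied to the array for 1 h in 1× PBS containing 1% milk, 0.2 mg/ml BSA, 0.5% salmon testes DNA and 0.03% Triton X-100. Binding intensity, obtained after Alexa488 anti-GST antibody detection and a 488 nm scan, is the highest Masliner-normalised natural-log median intensity across replicate spots of either probe orientation.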
row,Sequence,gcPBM binding intensity (ln)
1,AAAAAAAAAAAAAAAACACACACATATATATATATA [CACACA_site8571],10.1 ± 0.21
2,TATATATAGCATATTTCACACACACCGAATGAATAT [CACACA_site9182],8.64 ± 0.36
3,TTATATATTTATAAATGTACATATAATTTTTTTATA [XGTACX_site4696],8.3 ± 0.32
4,TGTTCATTTATTTACTTACACACTTTATATATGTGG [CACACA_site1410],8.79 ± 0.53
5,TAAATAAATAAAAAAACACACATATAAATATAAATA [CACACA_site7815],8.56 ± 0.4
6,TATAATATAAGGATCACACACAAACACCCATATATA [CACACA_site4468],8.74 ± 0.52
7,ATTGAAAATTGTTGCACACATAATAATTAAATATAT [CACACA_site1857],8.37 ± 0.23
8,ATATATATTATGTGTGTGCACTTTTGTTATTATTAT,9 ± 0.33
9,TATAAAATTTAAATTATACACACTTAAGTAACATCA [CACACA_site531],8.74 ± 0.35
10,ATTTTTTTTCTTTTTTTTTTACATTTTTTTCTTTTT [CACACA_negctrl_site1289],8.51 ± 0.45
11,ACACATACATACATATGTACATATATACATATATAC [XGTACX_site5559],8.84 ± 0.26
12,ATTCATAAAAAGAGGTGTACATTAATATAATATATA [XGTACX_site8283],8.62 ± 0.35
13,ATATAATATATATATTGTACATATATTTATAAGCAT [XGTACX_site3726],8.38 ± 0.19
14,CACCCCCACAGACACACACACACACCCACATATATA [CACACA_site365],9.27 ± 0.39
15,TAAAGTGTAAAATTCACACACATATATATATATATA [CACACA_site4883],10.1 ± 0.36
16,TAATTTTTTTTAATAACACACATATAAATATAAATA [CACACA_site6521],8.17 ± 0.45
17,TTTTAAAGCATATCATATAAAGAACATGACATAGGA [CACACA_negctrl_site630],8.61 ± 0.33
18,TATAACAAAATATTCACACATATAAGTAAATAAAGG [CACACA_site5777],8.73 ± 0.28
19,AAAGGATACAGACACACACACACATATATATATATA [CACACA_site906],10.1 ± 0.4
20,ATGCACATTTATAAAAGTACATGTATGTAATATGTT [XGTACX_site830],8.77 ± 0.33
21,TATAAGAATAAAAAGGGTACATAAAATAATAATATA [XGTACX_site2355],8.82 ± 0.38
22,TATATATATATATATTGTACATATTAATATTAGAAA [XGTACX_site8923],10.1 ± 0.39
23,TTTATATTCTTAAGTGTGCACTATATATATATATAT [GTGCAC_site9719],10.38 ± 0.049

row,Sequence,gcPBM binding intensity (ln)
1,AAATTATTAAAAAAAAGTACATATATATATATATAT [XGTACX_site8313],10.4 ± 0.25
2,AAAAATAAAAGGTGTGCACACAAAAATATATATATA [CACACA_site8507],9.74
3,TTTTTTTTTTTTTTTTGTACATATACATATATATAT [XGTACX_site1981],9.3 ± 0.11
4,TTATTTTATTTTTTTGTGCACATATATATTTATAAA [GTGCAC_site9615],9.15 ± 0.21
5,ATTTATTTTCTGTGTACACATATGTTGGGTATTTTA [CACACA_site5902],9.14 ± 0.45
6,AATAATAATAGTAATATGTACATATATATATATATA [TGCATGCA_negctrl_site542],10.1 ± 0.33
7,TGAAGAATATTTTTCACACATATATATATATATATA [CACACA_site6080],10.2 ± 0.38
8,TGTAATAAATAGTACACACACACATATATATATATT [CACACA_site1388],8.73 ± 0.38
9,GGAAAAACCATTCGCACACACACATAATATATAATA [CACACA_site1424],8.66 ± 0.47
10,AATTAGATACTAACAAGTACATATATATATATATAT [XGTACX_site2252],10.2 ± 0.26
11,TATATATATATATATGCATGTACATATATTTGTTAT [TGCATGCA_site379],10.3 ± 0.17
12,ATAATAAAAATAAAATGTACATACATAAATATATAT [XGTACX_site6228],8.62 ± 0.28
13,ATTGTGGATATTCTTACACACAAATTTATATATAAA [CACACA_site2601],8.37 ± 0.49
14,CTTGAAAGATTTTATTGTACTCATAAGATACATTTC [XGTACX_site3178],8.31 ± 0.36
15,ATATTTCAAAATGAAAGTACATATAAAAATTATACA [XGTACX_site3787],8.31 ± 0.29
16,CATAAAATTGTGAAGTGTACATATTTTTAAATATAA [XGTACX_site8986],8.63 ± 0.28
17,TATATATAGAAACACACACACACATATATATATATT [CACACA_site2539],8.73 ± 0.67
18,AAAAATAAAATATATACACACATATATATATATATA [CACACA_site2943],10.2 ± 0.64
19,TATGAATGGTTAAGTACACACATATTAATATATGTA [CACACA_site3490],8.49 ± 0.45
20,TAAATATATATAACATGTACATAAAATATATATATA [XGTACX_site4431],9.53 ± 0.13
21,ATATTATATATATACACACACACATGCATGCACCTA [CACACA_site106],10.07 ± 0.099
22,TTTAAAAAGTTATGAAGTACATATATATATATATAT [XGTACX_site2188],10.2 ± 0.29
23,TTTTTTTTTTTTTTTTTTTTTTTATGTTCTTAAAAA [GTGCAC_negctrl_site62],8.02 ± 0.67

row,Sequence,gcPBM binding intensity (ln)
1,CATATTATTATTTTGGTGCATACTTATATATATTTT,8.75 ± 0.31
2,TATATATATATAAAGGTGCATATCTTTACGTATGTC [GTGCAC_site9665],9.99 ± 0.11
3,ATATATTTATATTTGTGTACATATTTATTATATTTA [XGTACX_site404],8.46 ± 0.28
4,TTTTATTATATATATTGTACATATATTTTTATTTTT [XGTACX_site1564],8.62 ± 0.33
5,TTCATAATAAAAAGGTGTACATATATATATATATAT [XGTACX_site2829],10.34 ± 0.085
6,ACATATAATATAAATTGTACATATAAATATATTATT [XGTACX_site4268],8.38 ± 0.32
7,GCTCAATGTTTTACATGTACATATATATATATATAT [XGTACX_site8210],10.2 ± 0.33
8,TTAAAAAAAAAAAAAAGTACATAAGTATATATAATA [XGTACX_site4295],8.43 ± 0.45
9,ACACATAATATGTGTAGTACTTTTTCTTTAACATTA [XGTACX_site1436],8.64 ± 0.36
10,ATTTTATTTTTTCACACACACATATATATATATATA [CACACA_site3334],10.2 ± 0.32
11,TATACATTATTATTATGTACTTAAATATATATTATA [XGTACX_site5173],8.35 ± 0.34
12,ATATATTTTATATGTGTGCACTATATATATATATAT,10.3 ± 0.18
13,ATACATATATACATATGTACATATATATATATATAT [XGTACX_site8206],9.9 ± 0.39
14,TTTCTAGTTACAAGAGTGCATAATATATAAAAATAA [GTGCAC_site9874],8.85
15,TAAAGTTTTTTTTTAACACACACATAATAAAATAAA [CACACA_site8042],8.46 ± 0.51
16,TGTTTTATTATTTATAGTACATAAAAAAATATTGTA [XGTACX_site8963],8.25 ± 0.24
17,AAAATAAATATAAAATGTACTTATATATATATATAT [XGTACX_site7803],9.97 ± 0.47
18,TATTTTTTCTTAAACACACACATATATATATATAAT [CACACA_site5567],8.56 ± 0.39
19,AAAAAAAATACATACATACACACATATATATATATA [CACACA_site912],9.98 ± 0.38
20,TAATTTTTATGAAGAAGTACAAAATCTACTATCATA [XGTACX_site4985],7.99 ± 0.38
21,ATAATATAAATACAAACACACAATTGCGTCCACATT [CACACA_site5039],8.82 ± 0.38
22,ATATTTTATTATTGTTGTACTTTTTTTTGATTGTTT [XGTACX_site4090],8.81 ± 0.42
23,TAATTTTTTTTAATAACACACATATATATATATATA [CACACA_site813],10.47 ± 0.042

row,Sequence,gcPBM binding intensity (ln)
1,TTATTATTATTACTAGTGCATTAATTATATATGTAA,8.72 ± 0.13
2,ATATTATGAAGGGATATTTTCAAAAATATTAGGAGA [CACACA_negctrl_site942],8.64 ± 0.41
3,AATCTTCTTAATTGTAGTACACAATTTATAAACAAA [XGTACX_site8706],8.61 ± 0.3
4,TACAGACATACATACACACATACATATATATATATA [CACACA_site1940],10.1 ± 0.11
5,TTTTTTTTTTTTTTTATAGTACATTACCAAAAAAAA [CACACA_negctrl_site1197],8.27 ± 0.39
6,AAAAATTTTATATTCACACACATATATATATATATA [CACACA_site624],10.2 ± 0.42
7,CACAAATATACAAATACACACAAATATACAAATACA [CACACA_site2385],8.7 ± 0.41
8,ATAGAAATAAAATAAAATAAAAAAAAAATAATGAAA [CACACA_negctrl_site1565],8.64 ± 0.43
9,TAACAAGGTTTATATGCATGCAAACATAACCAAAAA [TGCATGCA_site824],9.96 ± 0.23
10,AGAATTATATACACAAGTACATAATGACATATATAT [XGTACX_site5617],8.42 ± 0.35
11,ATATATATATATATATGTACTGAATAAAGAACAAAA [XGTACX_site5400],10.1 ± 0.42
12,TAATATTGACTATATACACACATATATATATATATA [CACACA_site575],10.2 ± 0.28
13,GGGAGGATATTACACAGTACCCAGAAAATCTACGGA [XGTACX_site2551],8.8 ± 0.43
14,TTGTATCCTTAATGCATGCACCAAATAACAAAAGTA,10.2 ± 0.38
15,TATATATATAACAGAATGCACTTTATATGTTCATAT [GTGCAC_site9880],8.94 ± 0.14
16,TTTGTAACTTCTTTCACACATATATATATATATATA [CACACA_site5603],10.3 ± 0.47
17,TTTATTATATTTTTTTGTACATATTGATGTATATAA [XGTACX_site6527],8.59 ± 0.28
18,GCTTAGTTATATAACTGTACTATTTTTATTTATATG [XGTACX_site884],9.16 ± 0.83
19,AGCCTCGGGGTCATATATATATATATATATATATAT [CACACA_negctrl_site512],10.2 ± 0.53
20,ATATATATTATAATCTGTACATAAATATATAATAAA [XGTACX_site5425],8.39 ± 0.33
